According to PubChem BioAssay AID1159580 (chemical genetic matrix, 2015):
Out of some 5,500 compounds screened, about 2,000 (36%) were called active. Another 18% or so got no clear call; they are omitted. The list shows a part of the results. A number with no mark means an inactive call. No stated cut-off is given here; in the data, active means normalized growth mostly below about 0.91 (no sharp cut-off); inconclusive means no clear call, values can overlap the other calls; inactive means mostly above about 0.92.

Assay: chemical genetic growth profiling, strain panel (AID 1159580);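 further: tested at 20 µM; growth read once vehicle control cultures reached saturation at 30 °C; 1 = growth at the plate median or of vehicle wells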
Conditions: S. cerevisiae deletion strains, growth OD

CC(C)(C)c1cc(C(=O)/C(C#N)=N\Nc2ccc(Cl)cc2)no1
normalized growth (locus YAR019C, strain CDC15, stronger effect = lower value): 0.959
normalized growth (locus YBL105C, strain PKC1, stronger effect = lower value): 0.974
normalized growth (locus YBR135W, strain CKS1, stronger effect = lower value): 0.952
normalized growth (locus YBR136W, strain MEC1, stronger effect = lower value): 0.963
normalized growth (locus YBR160W, strain CDC28, stronger effect = lower value): 0.966
normalized growth (locus YDL017W, strain CDC7, stronger effect = lower value): 0.96
normalized growth (locus YDL028C, strain MPS1, stronger effect = lower value): 0.95
normalized growth (locus YDL101C, strain DUN1, stronger effect = lower value): 0.979
normalized growth (locus YDL108W, strain KIN28, stronger effect = lower value): 0.962
normalized growth (locus YDL214C, strain PRR2, stronger effect = lower value): 0.253 (active)
normalized growth (locus YDR052C, strain DBF4, stronger effect = lower value): 0.967
normalized growth (locus YDR226W, strain ADK1, stronger effect = lower value): 0.952
normalized growth (locus YDR477W, strain SNF1, stronger effect = lower value): 0.229 (active)
normalized growth (locus YER123W, strain YCK3, stronger effect = lower value): 0.146 (active)
normalized growth (locus YER133W, strain GLC7, stronger effect = lower value): 0.326 (active)
normalized growth (locus YFL009W, strain cdc4, stronger effect = lower value): 0.907
normalized growth (locus YFL029C, strain CAK1, stronger effect = lower value): 0.95
normalized growth (locus YFR003C, strain YPI1, stronger effect = lower value): 0.96
normalized growth (locus YFR019W, strain FAB1, stronger effect = lower value): 0.116 (active)
normalized growth (locus YFR028C, strain CDC14, stronger effect = lower value): 0.958
normalized growth (locus YGR040W, strain KSS1, stronger effect = lower value): 0.321 (active)
normalized growth (locus YGR052W, strain FMP48, stronger effect = lower value): 0.281 (active)
normalized growth (locus YGR092W, strain DBF2, stronger effect = lower value): 0.0911 (active)
normalized growth (locus YHR030C, strain SLT2, stronger effect = lower value): 0.212 (active)
normalized growth (locus YHR079C, strain IRE1, stronger effect = lower value): 0.106 (active)
normalized growth (locus YHR082C, strain KSP1, stronger effect = lower value): 0.154 (active)
normalized growth (locus YHR205W, strain SCH9, stronger effect = lower value): 0.043 (active)
normalized growth (locus YIL147C, strain SLN1, stronger effect = lower value): 0.957
normalized growth (locus YJL095W, strain BCK1, stronger effect = lower value): 0.145 (active)
normalized growth (locus YJL128C, strain PBS2, stronger effect = lower value): 0.396 (active)
normalized growth (locus YJL157C, strain FAR1, stronger effect = lower value): 0.165 (active)
normalized growth (locus YJR016C, strain ILV3, stronger effect = lower value): 0.914
normalized growth (locus YJR066W, strain TOR1 (second series), stronger effect = lower value): 0.237 (active)
normalized growth (locus YJR066W, strain TOR1, stronger effect = lower value): 0.169 (active)
normalized growth (locus YKL048C, strain ELM1, stronger effect = lower value): 0.172 (active)
normalized growth (locus YKL067W, strain YNK1, stronger effect = lower value): 0.213 (active)
normalized growth (locus YKL101W, strain HSL1, stronger effect = lower value): 0.106 (active)
normalized growth (locus YKL193C, strain SDS22, stronger effect = lower value): 0.959
normalized growth (locus YKL203C, strain TOR2, stronger effect = lower value): 0.284 (active)
normalized growth (locus YLR113W, strain HOG1, stronger effect = lower value): 0.156 (active)
normalized growth (locus YLR133W, strain CKI1, stronger effect = lower value): 0.112 (active)
normalized growth (locus YLR403W, strain SFP1, stronger effect = lower value): 0.149 (active)
normalized growth (locus YML070W, strain DAK1, stronger effect = lower value): 0.137 (active)
normalized growth (locus YMR001C, strain CDC5, stronger effect = lower value): 0.958
normalized growth (locus YMR205C, strain PFK2 (second series), stronger effect = lower value): 0.137 (active)
normalized growth (locus YMR277W, strain FCP1, stronger effect = lower value): 0.953
normalized growth (locus YNL006W, strain LST8, stronger effect = lower value): 0.981
normalized growth (locus YNL020C, strain ARK1, stronger effect = lower value): 0.119 (active)
normalized growth (locus YNL161W, strain CBK1, stronger effect = lower value): 0.96
normalized growth (locus YNL183C, strain NPR1, stronger effect = lower value): 0.294 (active)
normalized growth (locus YNL222W, strain SSU72, stronger effect = lower value): 0.966
normalized growth (locus YNL307C, strain MCK1 (second series), stronger effect = lower value): 0.0976 (active)
normalized growth (locus YOL078W, strain AVO1, stronger effect = lower value): 0.922
normalized growth (locus YOL136C, strain PFK27, stronger effect = lower value): 0.191 (active)
normalized growth (locus YOR061W, strain CKA2, stronger effect = lower value): 0.103 (active)
normalized growth (locus YOR119C, strain RIO1, stronger effect = lower value): 0.337 (active)
normalized growth (locus YOR231W, strain MKK1, stronger effect = lower value): 0.0922 (active)
normalized growth (locus YOR329C, strain SCD5, stronger effect = lower value): 0.975
normalized growth (locus YPL031C, strain PHO85, stronger effect = lower value): 0.105 (active)
normalized growth (locus YPL153C, strain RAD53, stronger effect = lower value): 0.115 (active)
normalized growth (locus YPL204W, strain HRR25, stronger effect = lower value): 0.115 (active)
normalized growth (locus YPL209C, strain IPL1, stronger effect = lower value): 0.97
normalized growth (locus YPL256C, strain CLN2, stronger effect = lower value): 0.146 (active)
normalized growth (locus YPR025C, strain CCL1, stronger effect = lower value): 0.961
normalized growth (locus YPR106W, strain ISR1, stronger effect = lower value): 0.842 (active)
normalized growth (locus YPR111W, strain DBF20, stronger effect = lower value): 0.874
normalized growth (strain TSCII, stronger effect = lower value): 0.948
